# In article PMC4552634, “A New Set of Chemical Starting Points with Plasmodium falciparum Transmission-Blocking Potential for Antimalarial Drug Discovery” (PLoS ONE, 2015):
# Where two headings read alike, the source gives them in different places. Among all 13,000 compounds or so, about 3,200 (25%) showed an effect of 50% or more. The list shows a part of the results.
# System: P. falciparum stage V gametocytes
# Parameters: BacTiter-Glo ATP luminescence viability of purified stage V gametocytes in 384-well plates, per cent inhibition versus DMSO
# Conditions: 48 h, 5 µM, inhibitor
smiles,measurement,setting,value
COc1ccc(-n2nc(C(=O)NCc3ccccc3OC)c3ccccc3c2=O)cc1 [TCMDC-125443],% Inhibition,,-5.134%
CCCCCCNC(=O)C1Cc2c([nH]c3ccccc23)C2(CCN(CCc3ccccc3)CC2)N1 (stereo not shown) [TCMDC-141085],% Inhibition,,-57.94%
Oc1cccc(-c2nc3cc(C4=NC5CCCCC5N4)ccc3[nH]2)c1 (stereo not shown) [TCMDC-137219],% Inhibition,% Inhibition,-17.08%
O=C(/C=C/c1ccc(Cl)c(Cl)c1)N1CCC(CN2CCC(c3c[nH]c4ncccc34)CC2)CC1 [TCMDC-139846],% Inhibition,,9.268%
COCCN1CCC(N(Cc2ccc(-c3ccc(OC(F)(F)F)cc3)cc2)C(=O)Cn2c(CCc3cccc(F)c3F)cc(=O)c3ccccc32)CC1 [TCMDC-136001],% Inhibition,,86.7%
COc1ccc2nccc([C@@H](O)CN3CCC(NCc4nc5c(F)cccc5[nH]4)CC3)c2c1 [TCMDC-140760],% Inhibition,,20.74%
O=C(/C=C/c1ccc(Cl)c(Cl)c1)NCCCCCCN1CCCN(C(=O)Nc2ccc(Cl)c(C(F)(F)F)c2)CC1 [TCMDC-135935],% Inhibition,,84.32%
Brc1ccccc1CNc1ccnc(NCCn2ccnc2)n1 [TCMDC-134666],% Inhibition,,85.3%
c1ccc(-c2[nH]ncc2Nc2ccnc3ccccc23)nc1 [TCMDC-138641],% Inhibition,,-8.718%
Cc1cnc(C(=O)Nc2cccc(-c3csc(-c4nc5ccccc5[nH]4)c3)c2)cn1 [TCMDC-132401],% Inhibition,,-83.32%
CC[C@H](C)CNC(=O)c1cccc(-c2ccc(CN3CCC(N4CCCC4)CC3)cc2)n1 [TCMDC-134249],% Inhibition,,57.67%
CCC(=O)Nc1ccc(C(O)CN2CCC3(C=Cc4ccccc4O3)CC2)cc1 (stereo not shown) [TCMDC-124852],% Inhibition,,40%
COc1cc2nc(N3CCC(CNC(=O)c4ccc(-c5ccc(C(=O)N(C)C)cc5)c(OCCO)c4)CC3)nc(N)c2cc1OC [TCMDC-138742],% Inhibition,,39.21%
CC(=O)Nc1ccc(OCCN(Cc2ccccc2C(F)(F)F)c2ccc(C#N)c(C(F)(F)F)c2)c(Cl)c1 [TCMDC-132790],% Inhibition,,76.06%
c1ccc2ncc(CNCCCCCCCCNCc3cnc4ccccc4c3)cc2c1 [TCMDC-137744],% Inhibition,,97.27%
COc1ccc(NC(=O)NC2CCN(CCCCCNC(=O)/C=C/c3ccc(Cl)c(Cl)c3)CC2)cc1 [TCMDC-135709],% Inhibition,,-22.99%
FC(F)(F)c1ccc(-c2ccc(CNC3CCN(CCN4CCOCC4)CC3)cc2)cc1 [TCMDC-136025],% Inhibition,,39%
N#Cc1nc2ccc(OCCN(Cc3ccccc3C(F)(F)F)c3ccc(C#N)c(C(F)(F)F)c3)cc2s1 [TCMDC-132798],% Inhibition,,33.49%
CCCCCCCN1CC[C@@H](CCCc2ccnc3ccc(OCCN4CCOCC4)cc23)[C@@H](CC)C1 [TCMDC-139815],% Inhibition,,43.2%
O=C(Nc1ccc(Br)cc1)c1cc(Br)ccc1NS(=O)(=O)c1cc(C(F)(F)F)cc(C(F)(F)F)c1 [TCMDC-139753],% Inhibition,,-9.383%
CSc1ccc2nccc(Nc3ccc(Oc4ccccc4)cc3)c2c1 [TCMDC-138375],% Inhibition,,-18.84%
Cc1cccc2[nH]c(-c3ccc(-c4cccc(NC(=O)C(C)CN(C)C)c4)cc3)nc12 (stereo not drawn) [TCMDC-137103],% Inhibition,,-53.92%
CCCCCCCCc1c(C)[nH]c(C)c(Cl)c1=O [TCMDC-137538],% Inhibition,,68.39%
COc1ccc2nccc([C@@H](O)CN3CCC(NC(=O)/C=C/c4cccc(NC(C)=O)c4)CC3)c2c1 [TCMDC-141029],% Inhibition,,-15.14%
O=C(NCC1CCN(Cc2cccc(C(F)(F)F)c2)C1)c1cc(-c2cccc(C(F)(F)F)c2)cs1 (stereo not drawn) [TCMDC-134483],% Inhibition,,53.9%
CC(C)(C)c1ccc(NC(=O)c2ccc(CN3CCCN(Cc4cccc(O)c4)CC3)cc2)cc1 [TCMDC-136433],% Inhibition,,-12.56%
CCN(CC)CCCC(C)Nc1ccnc2cc(Cl)ccc12 (stereo not drawn) [TCMDC-123988],% Inhibition,,8.457%
O=C(Cn1c2ccccc2c(=O)c2ccc(Cl)cc21)Nc1ccc(C(F)(F)F)cc1 [TCMDC-125568],% Inhibition,,64.99%
O=C(/C=C/c1ccc(C(F)(F)F)cc1)NCCCCCN1CCN(C(=O)Nc2ccc(F)c(Cl)c2)CC1 [TCMDC-136096],% Inhibition,,8.329%
FC(F)(F)c1ccc2[nH]c(-c3ccc(-c4cccc(CNCC5CCCO5)c4)s3)nc2c1.O=C(O)C(F)(F)F (stereo not drawn) [TCMDC-133099],% Inhibition,,-9.129%
CC(C)CCn1c(Sc2ccc(C#N)c([N+](=O)[O-])c2)nnc1-c1ccc(N(C)C)cc1 [TCMDC-135617],% Inhibition,,45.75%
CCNC[C@@H](O)[C@H](Cc1ccccc1)NC(=O)c1cc2c3c(c1)c(CC)cn3CCS(=O)(=O)N2C [TCMDC-135800],% Inhibition,,27.6%
COc1ccc2nccc([C@@H](O)CN3CCC(NCCc4c[nH]c5ccccc45)CC3)c2c1 [TCMDC-140938],% Inhibition,,7.162%
C=C[C@H]1CN2CC[C@H]1C[C@H]2[C@H](O)c1ccnc2ccccc12 [TCMDC-123934],% Inhibition,,4.056%
COC(=O)Nc1ccc(-c2ccc(C(=O)NC3CCN(C[C@H](O)c4ccnc5ccc(OC)cc45)CC3)cc2)c(C)c1 [TCMDC-141170],% Inhibition,,-22.09%
CCOc1cc(C(=O)NCc2cc(Cl)cc(Cl)c2)ccc1-c1nc2ccc(Cl)cc2[nH]1 [TCMDC-140904],% Inhibition,,-8.665%
CNCc1cccc(-c2ccc3ccnc(N)c3c2)c1 [TCMDC-136794],% Inhibition,,70.03%
CCc1c(CCNCCCCCCNCCc2ccc(Br)cc2)ccc(OC)c1OC [TCMDC-132045],% Inhibition,,110%
COc1cc(C2=NN(S(=O)(=O)c3c(C)cc(C)cc3C)CCCC2)ccc1Cl [TCMDC-136217],% Inhibition,,20.4%
COc1cccc(NC(=O)Nc2c(-c3cccc(C(F)(F)F)c3)c(C(F)(F)F)nn2C)c1 [TCMDC-124575],% Inhibition,,19.24%
O=C(Nc1ccc2c(c1)OCO2)NC1CCN(c2ccnc(Nc3ccc(F)cc3)n2)C1 (stereo not shown) [TCMDC-133605],% Inhibition,,-89.44%
CC(C)Cc1cn(-c2nc(-c3nc4ccccc4[nH]3)cs2)c2cc(Cl)ccc12 [TCMDC-132300],% Inhibition,,-85.76%
CCn1cnc2c(N3CCCCS3(=O)=O)cc(C(=O)N[C@@H](Cc3ccccc3)[C@H](O)CNC3CCOCC3)cc21 [TCMDC-135662],% Inhibition,,16.67%
OC1(CNCc2ccccc2)CCN(CCc2c[nH]c3ccc(F)cc23)CC1 [TCMDC-131975],% Inhibition,,35.49%
O=C(Nc1ccc(-c2cccc(-c3nc4ccc(F)cc4[nH]3)c2)cc1)Nc1ccsc1 [TCMDC-133218],% Inhibition,,-7.279%
CCCCCCN1CCN(Cc2cccc(NC(=O)c3cc4ccccc4o3)c2)CC1 [TCMDC-134620],% Inhibition,,-12.01%
N#Cc1cccc(NC(=O)Nc2ccc(CC(=O)N3CCc4cc(Cl)c(N5CCN(C/C=C/c6ccccc6)CC5)cc43)cc2)c1 [TCMDC-139476],% Inhibition,,12.28%
COc1cccc(OCC2CCCN(CCCCNC(=O)c3ccc(NC(=O)c4ccc(Cl)cc4)cc3)C2)c1 (stereo not drawn) [TCMDC-138269],% Inhibition,,92.38%
CC(CN1CCN(C)CC1)C(=O)Nc1ccc(-c2cccc(-c3nc4ccccc4[nH]3)c2)cc1 (stereo not drawn) [TCMDC-137139],% Inhibition,,81.76%
